# Results: PubChem BioAssay (EPA / NIEHS)
# Calls of active or inactive are those of the source. The calls were made as follows: active = hit-call score of the fitted dose curve at least 0.9, where 1 is the maximum; inactive = score below 0.9.
# Columns and labels:
# Conditions in all cases: primary human lung fibroblasts
# Decorin, DCN (gene 1634) = assay: BSK_MyoF_Decorin: BioMAP Diversity Plus: MyoF Assay for Decorin Biomarker Activity (AID 2284265)
# How it was run: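 In this multiplexed fibroblast system, secreted or surface decorin is detected by ELISA one day after dosing, with increases scored against the DMSO vehicle.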
# [1] = BSK_MyoF_SRB: Viability Assessment in the BioMAP Diversity Plus: MyoF Assay (AID 2284267);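 also: total protein by SRB absorbance in parallel cultures as cytotoxicity measure; cells assessed 24 h after compound addition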
# How it was run: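 Lung fibroblast cultures, 24 h post-dose; fix 10% TCA, stain 0.1% SRB, read 560 nm. Signal = total protein as cytotoxicity measure; fitted relative to DMSO negative control.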
# [2] = read-out: Matrix Metallopeptidase 1 (MMP1), MMP1 (gene 4312); assay: BSK_MyoF_MMP1: BioMAP Diversity Plus: MyoF Assay for Matrix Metallopeptidase 1 (MMP1) Biomarker Activity (AID 2284268)
# How it was run: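 Fibroblasts from human lung receive compound for 24 h before ELISA quantitation of MMP1. DMSO serves as baseline, and the endpoint is fitted for signal gain.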
# [3] = read-out: TIMP metallopeptidase inhibitor 1 (TIMP1), TIMP1 (gene 7076); assay: BSK_MyoF_TIMP1: BioMAP Diversity Plus: MyoF Assay for TIMP metallopeptidase inhibitor 1 (TIMP1) Biomarker Activity (AID 2284269)
# How it was run: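 ELISA read-out of TIMP-1 from primary human lung fibroblast cultures 24 h after compound dosing; gain of signal relative to DMSO vehicle baseline defines activity.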
structure (smiles),measurement,setting,value
CCCCCCCCCCCCN(C)C,outcome,"Decorin, DCN (gene 1634)",inactive
same,outcome,[1],inactive
same,outcome,[2],inactive
same,outcome,[3],inactive
Nc1ccc(N)cc1,outcome,"Decorin, DCN (gene 1634)",inactive
same,outcome,[2],inactive
same,outcome,[3],inactive
CC(C)(COCC1CO1)COCC1CO1 (stereo not given),outcome,"Decorin, DCN (gene 1634)",inactive
same,outcome,[2],inactive
same,outcome,[3],inactive
CCCCN(CCCC)C(=S)[S-].CCCCN(CCCC)C(=S)[S-].[Ni+2],outcome,"Decorin, DCN (gene 1634)",inactive
same,outcome,[2],inactive
same,outcome,[3],inactive
c1ccc2sc(SNC3CCCCC3)nc2c1,outcome,"Decorin, DCN (gene 1634)",inactive
same,outcome,[2],inactive
same,outcome,[3],inactive
CCOP(=S)(OCC)SCS(=O)(=O)C(C)(C)C,outcome,"Decorin, DCN (gene 1634)",inactive
same,outcome,[1],inactive
same,outcome,[2],inactive
same,outcome,[3],inactive
CCOC(=O)CC(=O)CCl,outcome,"Decorin, DCN (gene 1634)",inactive
same,outcome,[1],inactive
same,outcome,[2],inactive
same,outcome,[3],inactive
Cc1ccccc1OP(=O)(Oc1ccccc1)Oc1ccccc1,AC50,"Decorin, DCN (gene 1634)",2300 nM (active)
same,AC50,[2],29600 nM (active)
same,AC50,[3],18.7 nM (active)
COCC(=O)N(c1c(C)cccc1C)[C@H](C)C(=O)OC,outcome,"Decorin, DCN (gene 1634)",inactive
same,outcome,[2],inactive
same,outcome,[3],inactive
CCC(C)(C#N)N=NC(C)(C#N)CC (stereo not given),outcome,"Decorin, DCN (gene 1634)",inactive
same,outcome,[1],inactive
same,outcome,[2],inactive
same,outcome,[3],inactive
Cc1ccc(OP(=O)(Oc2ccc(C)cc2C)Oc2ccc(C)cc2C)c(C)c1,outcome,"Decorin, DCN (gene 1634)",inactive
same,AC50,[2],5970 nM (active)
same,outcome,[3],inactive
Oc1ccc(Cc2ccc(O)cc2)cc1,outcome,"Decorin, DCN (gene 1634)",inactive
same,outcome,[2],inactive
same,outcome,[3],inactive
C=CC(Cl)CCl (stereo not given),outcome,"Decorin, DCN (gene 1634)",inactive
same,outcome,[2],inactive
same,AC50,[3],61 nM (active)
C[C@]12CC[C@@H](O)C[C@@H]1CC[C@@H]1[C@@H]2CC[C@]2(C)C(=O)CC[C@@H]12,outcome,"Decorin, DCN (gene 1634)",inactive
same,outcome,[2],inactive
same,outcome,[3],inactive
[Cl][Sn]([c]1ccccc1)([c]1ccccc1)[c]1ccccc1,AC50,"Decorin, DCN (gene 1634)",167 nM (active)
same,AC50,[1],1360 nM (active)
same,AC50,[2],423 nM (active)
same,AC50,[3],355 nM (active)
